Test results published in PubChem BioAssay AID1159580 (chemical genetic matrix, 2015).
Values joined by “and” are separate entries in the source; they are usually repeats but may differ in a detail not shown here. Equal values may be shown once. Out of some 5,500 compounds screened, about 2,000 (36%) were called active. Another 18% or so got no clear call; they are omitted. The list shows a part of the results. Unmarked numbers belong to inactive results. Rule as the data show it: active = normalized growth mostly below about 0.91 (no sharp cut-off); inconclusive = no clear call, values can overlap the other calls; inactive = mostly above about 0.92.

Assay: chemical genetic growth profiling, strain panel (AID 1159580);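 also: tested at 20 µM; growth read once vehicle control cultures reached saturation at 30 °C; 1 = growth at the plate median or of vehicle wells; lower values mean less growth of the strain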
Conditions: S. cerevisiae deletion strains, growth OD

**Q.** Which normalized growth (locus YAL013W, strain DEP1, active compounds read low) does the source give for `CC(N)(Cc1ccc(O)cc1)C(=O)O` (stereo not drawn) here?
**A.** Its normalized growth is 1.03.

**Q.** What about the normalized growth (locus YAL040C, strain CLN3, active compounds read low) of the same compound?
**A.** The normalized growth was 0.969 and 1.01.

**Q.** And the normalized growth (locus YCL061C, strain MRC1 (second series), active compounds read low)?
**A.** Its normalized growth is 0.991 and 1.01.

**Q.** And the normalized growth (locus YDR150W, strain NUM1, active compounds read low)?
**A.** The normalized growth was 1.

**Q.** And the normalized growth (locus YDR363W, strain ESC2, active compounds read low)?
**A.** Its normalized growth is 1 and 1.03.

**Q.** And the normalized growth (locus YER002W, strain NOP16, active compounds read low)?
**A.** Its normalized growth is 0.984 and 1.

**Q.** And the normalized growth (locus YGR078C, strain PAC10, active compounds read low)?
**A.** The normalized growth was 1.02.

**Q.** What about the normalized growth (locus YGR229C, strain SMI1, active compounds read low) of the same compound?
**A.** Its normalized growth is 1.03.

**Q.** What about the normalized growth (locus YJR075W, strain HOC1, active compounds read low) of the same compound?
**A.** The normalized growth was 1.02.

**Q.** And the normalized growth (locus YMR263W, strain SAP30, active compounds read low)?
**A.** Its normalized growth is 1.01.

**Q.** What about the normalized growth (locus YNL128W, strain TEP1, active compounds read low) of the same compound?
**A.** The normalized growth was 0.984.

**Q.** And the normalized growth (locus YNL153C, strain GIM3, active compounds read low)?
**A.** The normalized growth was 0.998 and 1.02.

**Q.** What about the normalized growth (locus YNL175C, strain NOP13, active compounds read low) of the same compound?
**A.** The normalized growth was 0.97 and 1.01.

**Q.** What about the normalized growth (locus YNL197C, strain WHI3, active compounds read low) of the same compound?
**A.** The normalized growth was 0.975 and 0.984.

**Q.** And the normalized growth (locus YNL224C, strain SQS1, active compounds read low)?
**A.** Its normalized growth is 1.01 and 1.

**Q.** And the normalized growth (locus YNL322C, strain KRE1, active compounds read low)?
**A.** Its normalized growth is 1.03.

**Q.** What about the normalized growth (locus YOR083W, strain WHI5 (second series), active compounds read low) of the same compound?
**A.** The normalized growth was 0.974 and 1.

**Q.** What about the normalized growth (locus YPL055C, strain LGE1, active compounds read low) of the same compound?
**A.** The normalized growth was 1.01 and 1.02.

**Q.** What does the source list for `CCOC(=O)C(C)(N)Cc1ccc(O)c(O)c1` (stereo not drawn)?
**A.** normalized growth (locus YAL021C, strain ccr4, active compounds read low): 0.967; normalized growth (locus YAL026C, strain drs2, active compounds read low): 0.958; normalized growth (locus YAL030W, strain snc1, active compounds read low): 0.965; normalized growth (locus YBL061C, strain skt5, active compounds read low): 0.965; normalized growth (locus YBR009C, strain hhf1, active compounds read low): 0.984; normalized growth (locus YBR023C, strain chs3, active compounds read low): 0.981; normalized growth (locus YBR171W, strain sec66, active compounds read low): 0.967; normalized growth (locus YBR231C, strain swc5, active compounds read low): 0.992; normalized growth (locus YBR279W, strain paf1, active compounds read low): 0.993; normalized growth (locus YCL011C, strain gbp2, active compounds read low): 0.983; normalized growth (locus YCL016C, strain dcc1, active compounds read low): 0.971; normalized growth (locus YCL061C, strain MRC1, active compounds read low): 0.965; normalized growth (locus YCL069W, strain vba3, active compounds read low): 0.989; normalized growth (locus YCR088W, strain abp1, active compounds read low): 0.995; normalized growth (locus YDL005C, strain med2, active compounds read low): 0.986; normalized growth (locus YDL040C, strain nat1, active compounds read low): 0.993; normalized growth (locus YDR001C, strain nth1, active compounds read low): 0.982; normalized growth (locus YDR069C, strain doa4, active compounds read low): 0.944; normalized growth (locus YDR137W, strain rgp1, active compounds read low): 0.956; normalized growth (locus YDR159W, strain sac3, active compounds read low): 0.953; normalized growth (locus YDR195W, strain ref2): 0.985; normalized growth (locus YDR297W, strain sur2, active compounds read low): 0.974; normalized growth (locus YDR334W, strain swr1, active compounds read low): 0.921; normalized growth (locus YDR335W, strain msn5, active compounds read low): 0.971; normalized growth (locus YDR392W, strain spt3, active compounds read low): 0.964; normalized growth (locus YEL003W, strain gim4, active compounds read low): 0.98; normalized growth (locus YEL037C, strain rad23, active compounds read low): 0.983; normalized growth (locus YEL061C, strain CIN8 (second series), active compounds read low): 0.988; normalized growth (locus YER015W, strain faa2, active compounds read low): 0.952; normalized growth (locus YER016W, strain bim1, active compounds read low): 0.992; normalized growth (locus YER111C, strain swi4, active compounds read low): 0.968; normalized growth (locus YER155C, strain BEM2 (second series), active compounds read low): 0.977; normalized growth (locus YFR010W, strain ubp6, active compounds read low): 0.976; normalized growth (locus YGL167C, strain pmr1, active compounds read low): 0.946; normalized growth (locus YGL173C, strain kem1, active compounds read low): 0.945; normalized growth (locus YGL227W, strain vid30, active compounds read low): 0.983; normalized growth (locus YGL240W, strain doc1, active compounds read low): 0.958; normalized growth (locus YGL253W, strain hxk2, active compounds read low): 0.978; normalized growth (locus YHR013C, strain ard1, active compounds read low): 0.951; normalized growth (locus YHR027C, strain rpn1, active compounds read low): 0.947; normalized growth (locus YHR030C, strain SLT2, active compounds read low): 1.08; normalized growth (locus YHR079C, strain IRE1, active compounds read low): 1.08; normalized growth (locus YHR142W, strain chs7, active compounds read low): 0.989; normalized growth (locus YJL092W, strain hpr5, active compounds read low): 0.978; normalized growth (locus YJL095W, strain BCK1 (second series), active compounds read low): 0.973; normalized growth (locus YJL095W, strain BCK1, active compounds read low): 1.02; normalized growth (locus YJL115W, strain asf1, active compounds read low): 0.95; normalized growth (locus YJL129C, strain trk1, active compounds read low): 0.994; normalized growth (locus YJL154C, strain vps35, active compounds read low): 0.986; normalized growth (locus YJL164C, strain tpk1, active compounds read low): 0.963; normalized growth (locus YJL166W, strain qcr8, active compounds read low): 0.985; normalized growth (locus YJL187C, strain SWE1, active compounds read low): 0.977; normalized growth (locus YJR066W, strain TOR1, active compounds read low): 1; normalized growth (locus YKL160W, strain elf1, active compounds read low): 0.987; normalized growth (locus YKR026C, strain gcn3, active compounds read low): 0.971; normalized growth (locus YKR091W, strain srl3, active compounds read low): 0.998; normalized growth (locus YLL001W, strain dnm1, active compounds read low): 0.974; normalized growth (locus YLL026W, active compounds read low): 0.971; normalized growth (locus YLL041C, strain sdh2, active compounds read low): 0.962; normalized growth (locus YLR027C, strain aat2, active compounds read low): 0.962; normalized growth (locus YLR113W, strain HOG1, active compounds read low): 1; normalized growth (locus YLR221C, strain rsa3, active compounds read low): 0.976; normalized growth (locus YLR258W, strain gsy2, active compounds read low): 0.986; normalized growth (locus YLR262C, strain YPT6 (second series), active compounds read low): 0.881; normalized growth (locus YLR320W, strain mms22, active compounds read low): 0.988; normalized growth (locus YLR342W, strain FKS1, active compounds read low): 0.977; normalized growth (locus YLR357W, strain rsc2, active compounds read low): 0.969; normalized growth (locus YLR370C, strain arc18, active compounds read low): 0.981; normalized growth (locus YLR384C, strain iki3, active compounds read low): 0.958; normalized growth (locus YML120C, strain ndi1, active compounds read low): 0.974; normalized growth (locus YMR058W, strain fet3, active compounds read low): 0.946; normalized growth (locus YMR125W, strain sto1, active compounds read low): 0.998; normalized growth (locus YMR129W, active compounds read low): 0.997; normalized growth (locus YMR205C, strain PFK2, active compounds read low): 0.971; normalized growth (locus YMR231W, strain pep5, active compounds read low): 0.972; normalized growth (locus YNL071W, strain lat1, active compounds read low): 1; normalized growth (locus YNL183C, strain NPR1, active compounds read low): 0.987; normalized growth (locus YNL209W, strain ssb2, active compounds read low): 0.961; normalized growth (locus YNL248C, strain rpa49, active compounds read low): 0.984; normalized growth (locus YNL322C, strain KRE1 (second series), active compounds read low): 0.979; normalized growth (locus YNR049C, strain mso1, active compounds read low): 0.972; normalized growth (locus YOR001W, strain rrp6, active compounds read low): 0.977; normalized growth (locus YOR070C, strain gyp1, active compounds read low): 0.978; normalized growth (locus YOR080W, strain dia2, active compounds read low): 0.982; normalized growth (locus YOR083W, strain WHI5, active compounds read low): 0.983; normalized growth (locus YOR106W, strain vam3, active compounds read low): 0.859 (active); normalized growth (locus YOR231W, strain MKK1, active compounds read low): 1.06; normalized growth (locus YOR265W, strain rbl2, active compounds read low): 0.969; normalized growth (locus YOR270C, strain vph1, active compounds read low): 0.951; normalized growth (locus YOR290C, strain snf2, active compounds read low): 0.946; normalized growth (locus YPL051W, strain arl3, active compounds read low): 0.964; normalized growth (locus YPL078C, strain atp4, active compounds read low): 0.984; normalized growth (locus YPL106C, strain sse1, active compounds read low): 0.886; normalized growth (locus YPL240C, strain hsp82, active compounds read low): 0.975; normalized growth (locus YPL256C, strain CLN2, active compounds read low): 1.06
